Inconclusive results are not listed. Active and inactive are the calls of the source. Unless noted, calls come from the whole dose curve; as a rule, active = well fitted curve in the direction sought with a large enough effect; inconclusive = small, poorly fitted or top-dose-only effect, or another doubt; inactive = no such curve, though single readings can be large; an effect the other way counts as inactive or inconclusive.
How the values were obtained:
[1] = target: ATP-dependent 6-phosphofructokinase (Trypanosoma brucei brucei) (UniProt O15648); test: qHTS Assay to Find Inhibitors of T. brucei phosphofructokinase: hit validation (AID 492961)
ATP-dependent 6-phosphofructokinase (Trypanosoma brucei brucei), sequence (O15648 whole entry, looked up): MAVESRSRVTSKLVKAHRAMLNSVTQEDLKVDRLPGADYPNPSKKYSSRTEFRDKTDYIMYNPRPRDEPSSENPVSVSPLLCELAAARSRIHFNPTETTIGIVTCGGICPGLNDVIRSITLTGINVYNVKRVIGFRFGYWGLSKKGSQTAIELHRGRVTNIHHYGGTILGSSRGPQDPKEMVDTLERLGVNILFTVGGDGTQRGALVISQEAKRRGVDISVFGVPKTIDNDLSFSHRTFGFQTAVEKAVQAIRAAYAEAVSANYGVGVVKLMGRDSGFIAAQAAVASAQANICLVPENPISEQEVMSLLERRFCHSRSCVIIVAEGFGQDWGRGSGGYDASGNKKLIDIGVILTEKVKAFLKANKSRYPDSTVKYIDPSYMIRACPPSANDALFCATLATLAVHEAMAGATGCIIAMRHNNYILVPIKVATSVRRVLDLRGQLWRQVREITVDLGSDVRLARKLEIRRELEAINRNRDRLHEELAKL
Procedure, shortened: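 Percent activity derived from corrected luminescence, normalized between 0x and 1x enzyme controls, then fitted to concentration-response curves. Conditions: 1.25 nM PFK, 0.1 mM ATP, 0.5 mM F6P, 45 min RT.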

[2] = Primary qHTS for inhibitors of SARS-S pseudo-typed particle cell entry (AID 1479145; calls by dose curve)
[3] = Primary qHTS for inhibitors of MERS-S pseudo-typed particle cell entry (AID 1479149; calls by dose curve)
[4] = target: Glutathione peroxidase 1 (Homo sapiens) (UniProt P07203); test: Primary qHTS Assay for Inhibitors of Recombinant Selenoprotein Glutathione Peroxidase 1 (GPX1) (AID 1845191)
Glutathione peroxidase 1 (Homo sapiens), sequence (P07203 whole entry, looked up): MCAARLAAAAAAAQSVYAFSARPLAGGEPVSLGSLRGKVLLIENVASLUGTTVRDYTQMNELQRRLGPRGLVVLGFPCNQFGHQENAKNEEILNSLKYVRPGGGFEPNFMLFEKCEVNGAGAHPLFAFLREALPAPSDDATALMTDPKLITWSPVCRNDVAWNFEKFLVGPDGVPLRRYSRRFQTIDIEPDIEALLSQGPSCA
Procedure, shortened: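 Recombinant GPX1 (10 nM final) was preincubated with compound for 30 min at room temperature, then reacted with 1 mM GSH, 0.5 mM CHP, 0.5 mM NADPH and 100 nM glutathione reductase; NADPH fluorescence (340/450 nm) was read at 0 and 15 min.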

AS120 = test: qHTS profiling for inhibitors of Plasmodium falciparum proliferation (AID 504749); conditions: P. falciparum in erythrocytes, SYBR Green DNA, 72 h; series mostly up to 28.7 µM
Procedure, shortened: (§1)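 Parasite proliferation within erythrocytes, 72 h exposure. Endpoint: SYBR Green I fluorescence after overnight lysis at room temperature. Controls: 0.29 uM artemisinin, DMSO.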

ATS189 = test: as above; conditions: P. falciparum in erythrocytes, SYBR Green DNA, 72 h; series mostly up to 28.7 µM
Procedure, shortened: as §1

CP191 = test: as above; conditions: P. falciparum in erythrocytes, SYBR Green DNA, 72 h; series mostly up to 28.7 µM
Procedure, shortened: as §1

CP192 = test: as above; conditions: P. falciparum in erythrocytes, SYBR Green DNA, 72 h; series mostly up to 28.7 µM
Procedure, shortened: as §1

CP203 = test: as above; conditions: P. falciparum in erythrocytes, SYBR Green DNA, 72 h; series mostly up to 28.7 µM
Procedure, shortened: as §1

CP247 = test: as above; conditions: P. falciparum in erythrocytes, SYBR Green DNA, 72 h; series mostly up to 28.7 µM
Procedure, shortened: as §1

CP291 = test: as above; conditions: P. falciparum in erythrocytes, SYBR Green DNA, 72 h; series mostly up to 28.7 µM
Procedure, shortened: as §1

DFO2036 = test: as above; conditions: P. falciparum in erythrocytes, SYBR Green DNA, 72 h; series mostly up to 28.7 µM
Procedure, shortened: as §1

TAB113 = test: as above; conditions: P. falciparum in erythrocytes, SYBR Green DNA, 72 h; series mostly up to 28.7 µM
Procedure, shortened: as §1

[5] = system: NAD(P)H diaphorase (Clostridium kluyveri); test: Diaphorse counterscreen qHTS: Assay Interference Panel against the NCATS CANVASS Library (AID 1347362)
Procedure, shortened: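 Clostridium kluyveri diaphorase in PBS with 0.01% Tween-20 was preincubated 15 min at room temperature in the dark with compounds (11-point series). Resorufin fluorescence (ex 525/20, em 598/25) was read 5 min after adding resazurin/NADH.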

[6] = qHTS for Activators of p53 Stress Response Pathway screened against the NCATS CANVASS Library (AID 1347388)
Procedure, shortened: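 p53RE-bla HCT-116 cells (4000/well) were plated 5 h at 37C, exposed to compounds for 16 h at 37C over an 11-point concentration series, then loaded with CCF4 for 2 h at room temperature; 460/530 nm emission ratio read.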

[7] = Vero-766 cells viability qHTS against the NCATS CANVASS Library: Counterscreen for Zika virus inhibition assay (AID 1347394)
Procedure, shortened: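 CellTiter-Glo luminescence, lower signal indicating cytotoxicity. Vero 766 cells without Zika virus, 1000 cells/well, plated overnight, then treated 72 h at 37C across an 11-point series.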

[8] = qHTS for inhibitors of Wild type Zika virus screened against the NCATS CANVASS Library (AID 1347396)
Procedure, shortened: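 Luminescent CellTiter Glo read-out of virus-induced cytotoxicity, 72 h post-infection, in Vero 766 cells. Compounds were tested at 11 concentrations; uninfected, vehicle-treated wells defined 100% inhibition.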

[9] = HEK-293 Cancer Cell Toxicity qHTS against the NCATS CANVASS Library (AID 1347355)
Procedure, shortened: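 Cells at 1000/well were given compound 4 h after plating in an 11-point series. Viability was read by CellTiter-Glo luminescence after 72 h at 37 degrees C.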

[10] = qHTS for Inflammasome Signaling Inhibitors: IL-1-beta AlphaLISA screen against the NCATS CANVASS Library (AID 1347379)
Procedure, shortened: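 THP-1 cells pretreated 1 hr with compound (up to 57.5 uM final), then stimulated with LPS (250 ng/mL final) and ATP (1.25 mM final). Secreted IL-1B measured by AlphaLISA after 16 hr; glyburide as positive control.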

[11] = qHTS for Antimalaria activity screened against the NCATS CANVASS Library (AID 1347380)
Procedure, shortened: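 Red blood cells infected with P. falciparum Dd2 (2.5% hematocrit final, 0.3% parasitemia) were exposed to compounds in an 11-point qHTS series for 72 hr at 37C under 5% O2 and 5% CO2. Lysis buffer with SYBR Green was then added for 18 hr, and fluorescence was read at 485/535 nm.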

With CO[C@H]1[C@@H](O)CC(OC2[C@@H](O)CC(OC3[C@@H](O)C[C@H](OC4CC[C@@]5(C)C(CCC6C5CC(O)[C@]5(C)[C@H](C7=CC(=O)OC7)CCC65O)C4)O[C@@H]3C)O[C@@H]2C)O[C@@H]1C (some centres not stated) the Potency [1] was “inactive”, the Potency [2] was “inactive” and the Potency [3] was “inactive”. The Potency [4] was “inactive”, the Potency (AS120) was “inactive” and the Potency (ATS189) was “inactive”. The Potency (CP191) was “inactive”, the Potency (CP192) was “inactive” and the Potency (CP203) was “inactive”. For the same compound, the Potency (CP247) was “inactive”, the Potency (CP291) was “inactive” and the Potency (DFO2036) was “inactive”. The Potency (TAB113) was “inactive”.
For COc1ccc2c3c([nH]c2c1)C(C)=NCC3, the outcome [5] was “inactive”, the Potency [6] was 18.6 µM (active) and the Potency [7] was “inactive”. For the same compound, the Potency [8] was “inactive”.
For COc1ccc2c(c1)[nH]c1c(C)nccc12, the Potency [9] was 7.62 µM (active), the Potency [10] was 31.4 µM (active) and the Potency [11] was 0.0054 µM (active). For the same compound, the Potency [6] was 21.5 µM (active) and the Potency [8] was “inactive”.
In the case of C=C1[C@@H](C)[C@H]2[C@H](Cc3ccccc3)NC(=O)[C@]23OC(=O)/C=C/[C@H](O)CCC[C@@H](C)C/C=C/[C@H]3[C@@H]1O, the Potency [9] is reported as 9.35 µM (active), the outcome [5] is reported as “inactive” and the Potency [10] is reported as “inactive”. The Potency [11] was 4.2 µM (active) and the Potency [7] was 13.2 µM (active).

From PubChem BioAssay (NCATS)
